Results filed as inconclusive are left out. The source made the active and inactive calls. How the source made its calls, unless noted: active means hit-call score of the fitted dose curve at least 0.9, where 1 is the maximum; inactive means score below 0.9.
Legend:
[1] = CCTE_Shafer_MEA_dev_LDH: CCTE's Lactate Dehydrogenase Assay for Cytotoxicity in the Neural Network Formation Assay, Shafer Lab (AID 2284068; active means hit-call score of the fitted dose curve at least 0.9, where 1 is the maximum;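 further: exposure for twelve days from plating with re-dosing on DIV 5 and 9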)
Summary of the method: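 Rat cortical primary neurons, MEA culture; dosing day 0–12, full medium plus compound exchange DIV 5, 9. Read-out: LDH enzyme activity, spectrophotometric. DMSO = negative control/baseline; signal loss → cytotoxicity.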

[2] = CCTE_Shafer_MEA_dev_mutual_information_norm: CCTE's Neural Network Formation Assay for Mutual Information Normalization, Shafer Lab (AID 2284091)
Summary of the method: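 Developing rat cortical networks on 16-electrode MEA wells are treated throughout formation (DIV 0–12). Shared electrode information is recorded four times, converted to area-under-curve, and fitted for decreases against DMSO vehicle.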

[3] = CCTE_Shafer_MEA_dev_correlation_coefficient_mean: CCTE's Neural Network Formation Assay for Mean Correlation Coefficient, Shafer Lab (AID 2284093)
Summary of the method: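 Rat cortical cultures, 1.5 x 10^5 cells/well, dosed from day 0 for 12 days. Spontaneous spikes recorded DIV 5/7/9/12; electrode-pair correlation coefficients averaged, AUC taken. Fit in loss direction vs DMSO.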

[4] = CCTE_Mundy_HCI_Cortical_Synap_Neur_Matur_NeuriteSpotCountPerNeuriteLength: CCTE's Synaptogenesis and Neurite Maturation Assay in rat cortical cells for Neurite Spot Count per Neurite Length, Mundy Lab (AID 2284210)
Summary of the method: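 Primary rat cortical neurons, compound exposure DIV 7–12, 288.33 h endpoint. Hoechst, anti-MAP2 and anti-synaptophysin labelling; neurite-associated puncta per neurite length scored by automated imaging relative to DMSO controls.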

[5] = CCTE_Mundy_HCI_Cortical_Synap_Neur_Matur_BPCount: CCTE's Synaptogenesis and Neurite Maturation Assay in rat cortical cells for Branch Point Count, Mundy Lab (AID 2284211)
Summary of the method: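 Rat primary cortical cultures, AraC added DIV 5; chemicals dosed DIV 7 through DIV 12. Fixed cells stained for MAP2, synaptophysin and Hoechst; neurite branch points counted by automated high-content imaging, fitted relative to DMSO.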

[6] = CCTE_Mundy_HCI_Cortical_NOG_NeuriteCount: CCTE's Neurite Outgrowth Assay in rat cortical cells for Neurite Count, Mundy Lab (AID 2284212);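 further: cells fixed about two days after chemical exposure began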
Summary of the method: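 Neurite number per cell from high-content imaging of betaIII-tubulin immunostaining, with Hoechst nuclear counterstain.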

[7] = CCTE_Mundy_HCI_Cortical_NOG_NeuriteLength: CCTE's Neurite Outgrowth Assay in rat cortical cells for Neurite Length, Mundy Lab (AID 2284213)
Summary of the method: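 Neurite length was read by high-content imaging of βIII-tubulin-labelled neurites in rat primary cortical cultures. Activity was fitted relative to DMSO.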

[8] = CCTE_Mundy_HCI_Cortical_Synap_Neur_Matur_NeuriteLength: CCTE's Synaptogenesis and Neurite Maturation Assay in rat cortical cells for Neurite Length, Mundy Lab (AID 2284214)
Summary of the method: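 Rat cortical neurons, AraC at DIV 5; compound + media change DIV 7, end DIV 12 (288.33 h). Fix, MAP2/synaptophysin/Hoechst immunostain, automated HCI of neurite length vs DMSO.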

[9] = CCTE_Mundy_HCI_Cortical_Synap_Neur_Matur_NeuriteSpotCountPerNeuron: CCTE's Synaptogenesis and Neurite Maturation Assay in rat cortical cells for Neurite Spot Count per Neuron Count, Mundy Lab (AID 2284215)
Summary of the method: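 Rat cortical primary cultures; AraC DIV 5 to arrest glia; dosing + media change DIV 7; fixed DIV 12. Anti-MAP2/anti-synaptophysin, Hoechst nuclei; HCI puncta count per neuron, positive fitting direction vs DMSO.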

[10] = CCTE_Mundy_HCI_Cortical_Synap_Neur_Matur_NeuriteCount: CCTE's Synaptogenesis and Neurite Maturation Assay in rat cortical cells for Neurite Count, Mundy Lab (AID 2284222);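 further: exposure from day 7 to day 12 in vitro with readout at day 12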
Summary of the method: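 Primary rat cortical cells were plated, treated with AraC at DIV 5, then exposed to chemicals from DIV 7 through DIV 12. After fixation and immunostaining for MAP2 and synaptophysin, imaging quantified neurites, with DMSO as the negative control.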

[11] = CCTE_Mundy_HCI_Cortical_Synap_Neur_Matur_CellBodySpotCount: CCTE's Synaptogenesis and Neurite Maturation Assay in rat cortical cells for Cell Body Spot Count, Mundy Lab (AID 2284223)
Summary of the method: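 Rat cortical neurons; AraC @ DIV 5; dose + media change DIV 7; fix DIV 12; anti-MAP2/anti-synaptophysin IF, Hoechst; HCI count of soma synaptophysin puncta/neuron; DMSO = negative control.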

[12] = CCTE_Mundy_HCI_Cortical_NOG_BPCount: CCTE's Neurite Outgrowth Assay in rat cortical cells for Branch Point Count, Mundy Lab (AID 2284237)
Summary of the method: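 Measured 50.33 h after dosing, this morphology endpoint uses rat primary cortical cultures labelled for betaIII-tubulin. Branch points are quantified by high-content imaging, with DMSO as negative control and baseline.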

[13] = CCTE_Mundy_HCI_iCellGluta_NOG_NeuronCount: CCTE's Neurite Outgrowth Assay in iCellGluta cells for Neuron Count, Mundy Lab (AID 2284340; active means hit-call score of the fitted dose curve at least 0.9, where 1 is the maximum;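 further: cells fixed about 48 h after compound addition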)
Summary of the method: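 Neuron count read by automated high-content imaging of Hoechst 33342 and betaIII-tubulin/Alexa Fluor-488 labelling in human iPSC glutamatergic neurons. Activity fitted relative to DMSO.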

[14] = CCTE_Mundy_HCI_iCellGluta_NOG_NeuriteCount: CCTE's Neurite Outgrowth Assay in iCellGluta cells for Neurite Count, Mundy Lab (AID 2284342; active means hit-call score of the fitted dose curve at least 0.9, where 1 is the maximum;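 further: chemical exposure about 48 hours starting 2 hours after plating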)
[15] = target: human Thyroid Receptor Alpha (TRa), THRA (gene 7067) (UniProt P10827); assay: NVS_NR_hTRa_Antagonist: NovaScreen (NVS) Nuclear Receptor Binding Assay for human Thyroid Receptor Alpha Antagonism (TRa) (AID 2283362; active means hit-call score of the fitted dose curve at least 0.9, where 1 is the maximum;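 further: activity is loss of signal relative to DMSO baseline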)
Chain of human Thyroid Receptor Alpha (TRa), THRA (gene 7067) (P10827 whole entry, looked up): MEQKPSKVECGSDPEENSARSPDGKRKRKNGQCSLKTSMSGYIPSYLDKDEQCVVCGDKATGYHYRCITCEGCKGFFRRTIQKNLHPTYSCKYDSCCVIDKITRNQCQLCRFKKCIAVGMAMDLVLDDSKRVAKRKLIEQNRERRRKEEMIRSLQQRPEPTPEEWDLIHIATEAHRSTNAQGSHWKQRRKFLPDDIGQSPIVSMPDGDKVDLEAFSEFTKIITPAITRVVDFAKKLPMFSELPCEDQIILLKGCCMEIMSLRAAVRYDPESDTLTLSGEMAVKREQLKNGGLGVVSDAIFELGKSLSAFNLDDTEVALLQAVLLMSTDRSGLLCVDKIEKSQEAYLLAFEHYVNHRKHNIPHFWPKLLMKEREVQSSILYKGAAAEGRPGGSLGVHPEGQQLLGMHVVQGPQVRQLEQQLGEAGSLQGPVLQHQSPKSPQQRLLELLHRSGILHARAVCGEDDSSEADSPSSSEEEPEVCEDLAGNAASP
Summary of the method: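 Extracted protein, cell-free; 1 h incubation after dosing; AlphaLISA chemiluminescence binding readout. DMSO = baseline/neg ctrl; signal loss = activity. Primary: duplicate, 25 uM; secondary: conc. series on actives.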

[16] = target: Sodium channel protein type 1 subunit alpha (Rattus norvegicus) (UniProt P04774); assay: NVS_IC_rNaCh_site2: NovaScreen (NVS) Ion Channel Assay for rat Sodium Channel, Site 2 (NaCh) (AID 2283322; active means hit-call score of the fitted dose curve at least 0.9, where 1 is the maximum;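 further: hit means loss of radioligand binding signal relative to DMSO so AC50 marks displacement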)
Summary of the method: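 Membranes: rat forebrain. Format: competitive radioligand displacement, filter separation, scintillation readout, 1 h exposure. Primary screen in duplicate at 25 uM; actives retested in concentration series.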

[17] = target: guinea pig Sigma Receptor, Non-selective Binding, SIGMAR1 (gene 100135589) (UniProt Q60492); assay: NVS_OR_gSIGMA_NonSelective: NovaScreen (NVS) Nuclear Receptor Binding Assay for guinea pig Sigma Receptor, Non-selective Binding (AID 2283367; active means hit-call score of the fitted dose curve at least 0.9, where 1 is the maximum)
Chain of guinea pig Sigma Receptor, Non-selective Binding, SIGMAR1 (gene 100135589) (Q60492 whole entry, looked up): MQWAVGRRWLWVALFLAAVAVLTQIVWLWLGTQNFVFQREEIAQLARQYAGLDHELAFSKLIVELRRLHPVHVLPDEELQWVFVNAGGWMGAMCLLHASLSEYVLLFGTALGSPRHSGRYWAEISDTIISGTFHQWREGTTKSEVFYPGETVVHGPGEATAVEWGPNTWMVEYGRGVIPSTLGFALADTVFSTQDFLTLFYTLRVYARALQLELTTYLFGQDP
Summary of the method: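 gp brain membr., radioligand displacement, 1 h, filtration + scint. counting; DMSO = baseline; 25 uM x2 primary, conc.-response confirm.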

[18] = target: human Matrix Metalloproteinase-9 (MMP9), MMP9 (gene 4318) (UniProt P14780); assay: NVS_ENZ_hMMP9: NovaScreen (NVS) Enzymatic Assay for human Matrix Metalloproteinase-9 (MMP9) (AID 2283190; active means hit-call score of the fitted dose curve at least 0.9, where 1 is the maximum;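 further: cell-free recombinant MMP9 protease activity read by fluorescent substrate signal; active means inhibition seen as loss of fluorescence signal versus DMSO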)
Chain of human Matrix Metalloproteinase-9 (MMP9), MMP9 (gene 4318) (P14780 whole entry, looked up): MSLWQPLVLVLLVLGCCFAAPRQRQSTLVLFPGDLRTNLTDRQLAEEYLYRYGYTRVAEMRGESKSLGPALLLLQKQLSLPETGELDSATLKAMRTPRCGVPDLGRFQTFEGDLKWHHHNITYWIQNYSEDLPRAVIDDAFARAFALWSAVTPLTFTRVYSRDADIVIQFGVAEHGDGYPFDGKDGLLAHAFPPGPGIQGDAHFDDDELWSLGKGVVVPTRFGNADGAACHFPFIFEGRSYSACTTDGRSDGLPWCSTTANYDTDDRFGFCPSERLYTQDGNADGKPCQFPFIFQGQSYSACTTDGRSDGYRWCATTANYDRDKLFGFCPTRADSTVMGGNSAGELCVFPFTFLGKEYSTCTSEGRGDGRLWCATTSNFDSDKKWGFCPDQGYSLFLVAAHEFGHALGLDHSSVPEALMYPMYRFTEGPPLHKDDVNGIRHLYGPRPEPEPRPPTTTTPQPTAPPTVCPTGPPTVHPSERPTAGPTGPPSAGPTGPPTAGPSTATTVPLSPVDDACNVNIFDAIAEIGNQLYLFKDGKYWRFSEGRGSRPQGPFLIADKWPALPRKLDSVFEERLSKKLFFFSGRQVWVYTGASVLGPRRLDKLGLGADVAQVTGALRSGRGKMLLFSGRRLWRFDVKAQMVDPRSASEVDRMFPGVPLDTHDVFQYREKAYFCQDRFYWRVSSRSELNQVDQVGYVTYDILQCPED
Summary of the method: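 Extracted enzyme, fluorescent substrate, 1 h post-dose read. Single conc 25 uM in duplicate, then concentration series for actives. Activity = signal loss relative to DMSO negative control.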

[19] = target: sheep Cyclooxygenase-1 (Cox1), PTGS1 (gene 443551) (UniProt P05979); assay: NVS_ENZ_oCOX1: NovaScreen (NVS) Enzymatic Assay for sheep Cyclooxygenase-1 (Cox1) (AID 2283239; active means hit-call score of the fitted dose curve at least 0.9, where 1 is the maximum;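 further: actives reduce cyclooxygenase activity so potencies are for inhibitors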)
Chain of sheep Cyclooxygenase-1 (Cox1), PTGS1 (gene 443551) (P05979 whole entry, looked up): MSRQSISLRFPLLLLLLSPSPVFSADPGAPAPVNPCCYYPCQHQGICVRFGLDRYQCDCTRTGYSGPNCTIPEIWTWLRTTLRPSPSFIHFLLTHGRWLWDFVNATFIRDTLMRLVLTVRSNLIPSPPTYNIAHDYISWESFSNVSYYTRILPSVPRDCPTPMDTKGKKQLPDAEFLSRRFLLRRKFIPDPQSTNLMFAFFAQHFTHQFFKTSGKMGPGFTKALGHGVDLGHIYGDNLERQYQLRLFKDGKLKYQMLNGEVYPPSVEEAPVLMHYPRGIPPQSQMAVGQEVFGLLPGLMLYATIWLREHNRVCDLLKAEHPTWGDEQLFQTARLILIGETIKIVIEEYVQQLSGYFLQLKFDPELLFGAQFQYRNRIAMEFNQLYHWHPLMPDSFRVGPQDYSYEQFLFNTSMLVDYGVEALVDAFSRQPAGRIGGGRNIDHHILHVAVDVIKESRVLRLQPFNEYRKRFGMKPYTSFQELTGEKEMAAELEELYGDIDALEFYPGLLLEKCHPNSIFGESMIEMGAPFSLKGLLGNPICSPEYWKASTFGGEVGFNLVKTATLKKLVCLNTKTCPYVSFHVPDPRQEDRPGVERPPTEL
Summary of the method: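 Absorbance read-out of cyclooxygenase activity in a cell-free preparation from sheep seminal vesicles, taken 0.66 hour after dosing. Initial testing was in duplicate at 25 uM, and confirmatory testing was run in concentration series.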

[20] = NVS_IC_rCaBTZCHL: NovaScreen (NVS) Ion Channel Assay for Calcium Channel, Type L, Benzothiazepine Site (CaBTZCHL) (AID 2283337; active means hit-call score of the fitted dose curve at least 0.9, where 1 is the maximum)
Summary of the method: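 Scintillation counting of filter-bound radioligand gave the read-out, with reduced binding versus DMSO scored as activity. Membranes came from rat cortex and were read 1.5 h after compound addition. Chemicals were screened first in duplicate at 25 uM.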

Measured: AC50

NC(N)=Nc1nc(CSCCC(N)=NS(N)(=O)=O)cs1
not listed: [15] | [16] | [17] | [18] | [19] | [20]
inactive: all other assays above

C=C1CC[C@H]2C[C@@H]1C2(C)C
inactive: [15]

CN(C)CCC(c1ccc(Cl)cc1)c1ccccn1 (stereo not given)
active: [16] 3.21 µM | [17] 3.14 µM
not listed: [15] | [18] | [19] | [20]
inactive: all other assays above

CCO[Si](OCC)(OCC)c1ccccc1
active: [18] 1.37 µM

Cc1cc(C)c(S(=O)(=O)O)cc1N=Nc1cc(S(=O)(=O)O)c2ccccc2c1O
active: [15] 29.5 µM

COC(=O)c1ccccc1
inactive: [19]

CC1=NN(c2cc(Cl)c(S(=O)(=O)O)cc2Cl)C(=O)C1N=Nc1ccc(S(=O)(=O)O)cc1 (stereo not given)
inactive: [15]

O=C(C(=O)c1ccccc1)c1ccccc1
inactive: [16] | [20]

N#CCN(CC#N)CCN(CC#N)CC#N
inactive: [19]

CCC(C)(CCC(C)C)C(=O)O (stereo not given)
active: [18] 2.32 µM

CCCCCCCCCCCCCCCCCC[N+](C)(C)C
active: [17] 2.61 µM
inactive: [20]

CN(C)c1ccc(C(c2ccccc2)c2ccc(N(C)C)cc2)cc1
inactive: [18]

CC[N+](CC)(CC(=O)Nc1c(C)cccc1C)Cc1ccccc1
active: [16] 3.49 µM | [20] 7.02 µM | [17] 12.7 µM

CC(C)CC(=O)O
active: [19] 25 µM

CC1(C)S[C@@H]2[C@H](NC(=O)[C@H](N)c3ccccc3)C(=O)N2[C@H]1C(=O)O
not listed: [15] | [16] | [17] | [18] | [19] | [20]
inactive: all other assays above
